Experimental data taken from the supplement of paper PMC6992640.
± gives the standard deviation of the averaged measurements.

Key:
Assay in all cases: cell viability (% of vehicle); higher = less cytotoxic
Conditions in all cases: 10 µM; 72 h
[1] = tested on: HCI01 (cells of a triple-negative basal-like breast cancer xenograft)
[2] = tested on: HCI03 (cells of an ER-positive luminal breast cancer xenograft)
[3] = tested on: HCI09 (cells of a triple-negative luminal androgen receptor type breast cancer xenograft)
[4] = tested on: HCI11 (cells of an ER-positive luminal breast cancer xenograft)
[5] = tested on: HCI13 (cells of an ER-positive luminal breast cancer xenograft)
[6] = tested on: HCI16 (cells of a triple-negative basal-like breast cancer xenograft)
[7] = tested on: UCD52 (cells of a triple-negative basal-like breast cancer xenograft)
[8] = tested on: WHIM2 (cells of a triple-negative basal-like breast cancer xenograft)
[9] = tested on: WHIM30 (cells of a triple-negative basal-like breast cancer xenograft)
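Note: PDX cells carrying CMV promoter-driven luciferase, viability read as total photon flux per second by IVIS imaging following D-luciferin, vehicle control 0.1% DMSO.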

| SMILES | cell viability [1] | cell viability [2] | cell viability [3] | cell viability [4] | cell viability [5] | cell viability [6] | cell viability [7] | cell viability [8] | cell viability [9] |
| --- | --- | --- | --- | --- | --- | --- | --- | --- | --- |
| Brc1c(NC2=NCCN2)ccc2nccnc12.O=C(O)C(O)C(O)C(=O)O [Brimonidine Tartrate] | 123 ± 9.2 | 125 | 78 ± 4.6 | 89.9 | 88.5 ± 4.5 | 124 | 90.8 ± 10 | 125 ± 25 | 98.4 ± 1.3 |
| O=C(NCCO[N+](=O)[O-])c1cccnc1 [Nicorandil] | 81.9 ± 59 | 135 | 93.1 ± 9.9 | 89.3 | 151 ± 28 | 113 | 82.6 ± 8.1 | 120 ± 9.5 | 127 ± 5.8 |
| NCCCCCC(=O)O [(6-)ε-Aminocaproic acid] | 67.8 ± 37 | 136 | 90 ± 16 | 79.6 | 104 ± 5 | 101 | 77.2 ± 5.2 | 101 ± 24 | 155 ± 23 |
| Nc1cccc2c1C(=O)N(C1CCC(=O)NC1=O)C2=O (stereo unspecified) [Pomalidomide (CC-4047)] | 122 ± 2 | 126 | 87.9 ± 2.9 | 108 | 91.9 ± 8.8 | 103 | 104 ± 3.8 | 73.9 ± 5.1 | 133.9 ± 0.79 |
| CNC(=O)[C@H](Cc1ccccc1)NC(=O)[C@H](CC(C)C)[C@H](CSc1cccs1)C(=O)NO [Batimastat (BB-94)] | 94.3 ± 12 | 88.2 | 78.2 ± 20 | 95.3 | 127 ± 3.9 | 67 | 127 ± 16 | 72 ± 22 | 175 ± 0.83 |
| CS(=O)(=O)O.OC(CCN1CCCCC1)(c1ccccc1)c1ccccc1 [Pridinol Methanesulfonate] | 113 ± 3.7 | 104 | 124 ± 47 | 119 | 92.6 ± 12 | 112 | 86.1 ± 6.1 | 164 ± 89 | 129 ± 10 |
| COc1ccc(O)cc1 [Mequinol] | 91 ± 10 | 108 | 101 ± 13 | 70.4 | 124 ± 32 | 118 | 71 ± 7.1 | 96.5 ± 20 | 100 ± 2.8 |
| CC(=O)OC1(C(C)=O)CCC2C3CCC4=CC(=O)CCC4=C3C(c3ccc(N(C)C)cc3)CC21C (stereo unspecified) [Ulipristal acetate] | 97.9 ± 26 | 116 | 82.5 ± 9 | 78.9 | 92.8 ± 17 | 117 | 93.4 ± 5.8 | 105 ± 2.1 | 111 ± 18 |
| CC(N)(Cc1ccc(O)c(O)c1)C(=O)O (stereo unspecified) [Methyldopa] | 95.3 ± 9.9 | 96.8 | 95.5 ± 7.2 | 63.1 | 126 ± 11 | 127 | 91.1 ± 2.8 | 112 ± 1.3 | 96.2 ± 3.6 |
| COC(=O)C1=C(C)NC(C)=C(C(=O)OC(C)C)C1c1cccc2nonc12 (stereo unspecified) [Isradipine (Dynacirc)] | 111 ± 18 | 118 | 48.7 ± 41 | 91.9 | 109 ± 6.2 | 117 | 76.2 ± 9.4 | 92.5 ± 11 | 88.7 ± 3.6 |
| CN(C)CCN1C(=O)c2cccc3cc(N)cc(c23)C1=O [Amonafide] | 103 ± 4 | 69.4 | 42.7 ± 14 | 90.4 | 64.7 ± 3.1 | 196 | 138 ± 26 | 55.5 ± 5.5 | 78.5 ± 1.6 |
| Cc1ccccc1C(OCCN(C)C)c1ccccc1.O=C(O)CC(O)(CC(=O)O)C(=O)O (stereo unspecified) [Orphenadrine Citrate] | 145 ± 33 | 130 | 104 ± 1.3 | 90.9 | 108 ± 15 | 138 | 68.3 ± 6.3 | 83.3 ± 17 | 100 ± 7.5 |
| [I-].[K+] [Potassium Iodide] | 98.5 ± 37 | 134 | 97 ± 8.2 | 97.4 | 169 ± 3.2 | 127 | 102 ± 6.1 | 82 ± 5.4 | 121 ± 7.5 |
| O=C([O-])c1cc(=O)c2c(OCC(O)COc3cccc4oc(C(=O)[O-])cc(=O)c34)cccc2o1.[Na+].[Na+] [Cromolyn sodium] | 136 ± 48 | 135 | 97.1 ± 3.8 | 71.8 | 102 ± 13 | 116 | 113 ± 5 | 134 ± 15 | 121 ± 4.5 |
| CC(=O)Oc1cc2c(s1)CCN(C(C(=O)C1CC1)c1ccccc1F)C2.Cl (stereo unspecified) [Prasugrel hydrochloride] | 140 ± 12 | 137 | 109 ± 14 | 120 | 74.2 ± 5.5 | 149 | 110 ± 20 | 110.1 ± 0.98 | 133 ± 10 |
| CCCc1ncc(C[n+]2ccccc2C)c(N)n1.Cl.[Cl-] [Amprolium HCl] | 129 ± 15 | 135 | 102 ± 4.4 | 104 | 128 ± 7 | 145 | 71.4 ± 27 | 110 ± 7.3 | 99.4 ± 13 |
| Nc1ncnc2c1ncn2C1OC(CO)C(O)C1O (stereo unspecified) [Vidarabine] | 64.8 ± 36 | 136 | 90.1 ± 5.1 | 86.9 | 106 ± 6.1 | 96.1 | 80.5 ± 2.9 | 105 ± 19 | 153 ± 7.4 |
| Nc1ncnc2c1ncn2C1OC(CO)C(O)C1O (stereo unspecified) [Adenosine] | 99.7 ± 3.6 | 123 | 90.4 ± 15 | 96.9 | 66.2 ± 4.5 | 97.7 | 95.7 ± 3.5 | 121 ± 34 | 124 ± 16 |
| CCCCc1nc(Cl)c(CO)n1Cc1ccc(-c2ccccc2-c2nnn[n-]2)cc1.[K+] [Losartan Potassium (DuP 753)] | 126 ± 8.5 | 124 | 106 ± 8.5 | 79 | 82.7 ± 0.98 | 82.3 | 97.9 ± 7.8 | 87 ± 17 | 118 ± 2.1 |
| CCN1CCCC1CNC(=O)c1cc(S(=O)(=O)CC)c(N)cc1OC (stereo unspecified) [Amisulpride] | 189 ± 32 | 126 | 108 ± 14 | 100 | 82.7 ± 0.84 | 159 | 116 ± 15 | 122 ± 4 | 139 ± 2.1 |

| SMILES | cell viability [1] | cell viability [2] | cell viability [3] | cell viability [4] | cell viability [5] | cell viability [6] | cell viability [7] | cell viability [8] | cell viability [9] |
| --- | --- | --- | --- | --- | --- | --- | --- | --- | --- |
| C[N+]1(C)CCC(OC(=O)C(O)(c2ccccc2)C2CCCC2)C1.[Br-] (stereo unspecified) [Glycopyrrolate] | 110 ± 5.3 | 152 | 123 ± 51 | 99.3 | 117 ± 12 | 94.8 | 95.6 ± 5.1 | 100 ± 5.2 | 83.6 ± 6.5 |
| Cc1ccc(S(=O)(=O)NC(=O)NN2CC3CCCC3C2)cc1 (stereo unspecified) [Gliclazide] | 93.2 ± 72 | 143 | 90.8 ± 21 | 90.2 | 105 ± 4.1 | 122 | 95.6 ± 12 | 125 ± 8.1 | 125 ± 9.6 |
| Cc1ncc(CO)c(CO)c1O.Cl [Pyridoxine HCl] | 89.2 ± 31 | 121 | 90.1 ± 4.5 | 91.9 | 117 ± 18 | 107 | 99.9 ± 5.3 | 86.6 ± 2.4 | 100 ± 3.4 |
| CCCCCCCN(CC)CCCC(O)c1ccc(NS(C)(=O)=O)cc1.CCCCCCCN(CC)CCCC(O)c1ccc(NS(C)(=O)=O)cc1.O=C(O)C=CC(=O)O (stereo unspecified) [Ibutilide Fumarate] | 93.5 ± 15 | 121 | 105 ± 18 | 103 | 130 ± 10 | 117 | 96.8 ± 2 | 122 ± 3 | 128 ± 21 |
| CN(C)CCC=C1c2ccccc2COc2ccc(CC(=O)O)cc21.Cl [Olopatadine HCl] | 122 ± 18 | 130 | 101 ± 9.1 | 97.6 | 182 ± 38 | 99.1 | 81.6 ± 14 | 87.1 ± 13 | 108 ± 4.9 |
| COc1ccc2[nH]cc(CCNC(C)=O)c2c1 [Melatonin] | 112 ± 10 | 134 | 106 ± 2.2 | 97.8 | 108 ± 3.3 | 109 | 127 ± 5.4 | 121 ± 26 | 158 ± 17 |
| CC(=O)Oc1cc2c(s1)CCN(C(C(=O)C1CC1)c1ccccc1F)C2 (stereo unspecified) [Prasugrel] | 76.6 ± 67 | 164 | 114 ± 4.9 | 120 | 81.6 ± 18 | 122 | 113 ± 20 | 102 ± 28 | 112 ± 16 |
| COc1ccc(C(=O)c2ccccc2)c(O)c1 [Oxybenzone] | 120 ± 26 | 141 | 111 ± 15 | 109 | 103 ± 8.8 | 128 | 117 ± 11 | 125 ± 6.8 | 137 ± 22 |
| CC12C=CC(=O)NC1CCC1C2CCC2(C)C(C(=O)Nc3cc(C(F)(F)F)ccc3C(F)(F)F)CCC12 (stereo unspecified) [Dutasteride] | 129 ± 13 | 107 | 114 ± 15 | 92.4 | 123 ± 1.7 | 111 | 100 ± 4.5 | 90.3 ± 22 | 142 ± 12 |
| CC1C(=O)OC2CC34C5CC(C(C)(C)C)C36C(OC(=O)C6O)OC4(C(=O)O5)C21O (stereo unspecified) [Ginkgolide A] | 98.9 ± 14 | 112 | 97.3 ± 6.1 | 96.5 | 114 ± 6 | 116 | 91.6 ± 10 | 101 ± 12 | 91.5 ± 9.4 |
| CN(CCOc1ccc(CC2SC(=O)NC2=O)cc1)c1ccccn1.O=C(O)C=CC(=O)O (stereo unspecified) [Rosiglitazone maleate] | 132 ± 20 | 115 | 94 ± 16 | 90.1 | 107.5 ± 0.5 | 99.6 | 105 ± 7.2 | 156 ± 25 | 136 ± 25 |
| CCN(CC)CCOC(=O)C1(C2CCCCC2)CCCCC1.Cl [Dicyclomine HCl] | 126 ± 7.2 | 123 | 102 ± 11 | 99.7 | 90.1 ± 10 | 141 | 68.6 ± 1.9 | 104 ± 1.9 | 117 ± 2.5 |
| CC12C=CC(=O)C=C1CCC1C2C(=O)CC2(C)C1CCC2(O)C(=O)CO (stereo unspecified) [Prednisone] | 71.1 ± 46 | 93.9 | 118 ± 37 | 98.9 | 165 ± 8.5 | 138 | 103 ± 3.1 | 92.6 ± 38 | 130 ± 13 |
| Cl.O=c1n(CCCN2CCN(c3cccc(Cl)c3)CC2)nc2ccccn12 [Trazodone HCl] | 112 ± 11 | 123 | 95.5 ± 16 | 101 | 104 ± 9.6 | 148 | 89.05 ± 0.23 | 105 ± 23 | 192 ± 16 |
| O=C(O)CCCN1CCC(OC(c2ccc(Cl)cc2)c2ccccn2)CC1.O=S(=O)(O)c1ccccc1 (stereo unspecified) [Bepotastine Besilate] | 155 ± 45 | 131 | 112 ± 1.6 | 96.6 | 121 ± 6.6 | 128 | 87.6 ± 21 | 87.7 ± 5.1 | 138 ± 10 |
| CN1C2CCCC1CC(NC(=O)c1nn(C)c3ccccc13)C2 (stereo unspecified) [Granisetron] | 112 ± 1.8 | 119 | 108 ± 9.4 | 81.8 | 108 ± 12 | 89.3 | 105 ± 4.6 | 110 ± 28 | 133 ± 31 |
| NC(=O)c1cccnc1 [Nicotinamide] | 95.4 ± 11 | 114 | 95.5 ± 14 | 99.9 | 110 ± 5 | 107 | 99.57 ± 0.88 | 86.9 ± 12 | 94.7 ± 5.4 |
| Cc1nc(C(=O)NCC(=O)O)c(O)c2ccc(Oc3ccccc3)cc12 | 122 ± 2.7 | 189 | 88.7 ± 11 | 140 | 113 ± 4.4 | 88.2 | 107 ± 14 | 160 ± 8.2 | 116 ± 14 |
| Cc1cccc(C)c1NC(=O)C1CCCCN1C.Cl (stereo unspecified) [Mepivacaine HCl] | 87.6 ± 1.4 | 89.2 | 97.91 ± 0.71 | 96.2 | 124 ± 2.2 | 118 | 70.4 ± 3.6 | 89.7 ± 14 | 166 ± 4.5 |
